Assay outcomes from PubChem.
Most compounds without a hit are left out; they make up all but 2.3% or so of the library.
CHRM1 antagonist: antagonists of human M1 muscarinic receptor. P11229. CHO-K1 hM1, Fluo-8 calcium fluorescence, ACh EC80 antagonist. inhibition, % at 3 µM. 360,000 compounds, 1.3% hits. AID 588852;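 active = percent inhibition above its own plate's cutoff, namely the mean of that plate's compound wells plus 3 SD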;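 note: peak over basal fluorescence ratio during 140 s after agonist addition; 0% = ACh EC80 plus DMSO and 100% = DMSO alone without agonist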
Target sequence (P11229 whole entry, looked up): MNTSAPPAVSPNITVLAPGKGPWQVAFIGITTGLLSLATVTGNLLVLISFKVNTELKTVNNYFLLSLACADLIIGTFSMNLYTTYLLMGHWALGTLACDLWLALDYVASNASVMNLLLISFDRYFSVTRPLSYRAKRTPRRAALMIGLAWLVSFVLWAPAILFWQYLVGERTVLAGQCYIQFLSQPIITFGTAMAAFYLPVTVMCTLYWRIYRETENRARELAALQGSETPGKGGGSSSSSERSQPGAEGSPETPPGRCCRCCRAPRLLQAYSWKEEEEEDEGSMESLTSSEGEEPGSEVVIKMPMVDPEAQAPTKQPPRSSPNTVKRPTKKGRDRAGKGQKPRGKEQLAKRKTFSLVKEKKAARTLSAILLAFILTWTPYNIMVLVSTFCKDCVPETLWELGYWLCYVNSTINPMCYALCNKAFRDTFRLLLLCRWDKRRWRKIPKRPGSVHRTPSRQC
CHO-K1 Ca PAM: M1 PAM counterscreen hit in parental CHO-K1 cells. ATP EC20, Fluo-8 calcium fluorescence; 0% at ATP EC20, 100% at ATP max. 360,000 compounds, 0.02% hits. AID 602247. activation, % at 3 µM;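 active = activation above the run cutoff, the mean activation of all test compounds plus 3 SD, cut at about 40% in these data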;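 note: peak over basal fluorescence ratio in a 140 s read after ATP addition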
M1 ag parental: M1 agonist counterscreen hit in parental CHO-K1 cells. Fluo-8 calcium fluorescence; scaled to maximal ATP response, vehicle zero. activation, % at 3 µM. 360,000 compounds, 0.48% hits; in the data active = activation above about 15%;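 note: untransfected CHO-K1 host cells lacking M1 receptor as counterscreen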
CHO-K1 Ca antag: counter-screen for M1 antagonists: effect in parental CHO-K1 cells. inhibition, % at 3 µM. ATP-induced calcium, Fluo-8 fluorescence. 360,000 compounds, 0.6% hits;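 active = inhibition above a per-plate cutoff, the plate's mean sample inhibition plus 3 SD, cut at about 24% in these data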;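 note: 0% = DMSO plus EC80 ATP and 100% = DMSO alone without ATP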
CHRM1 PAM: human CHRM1 positive allosteric modulation. P11229. CHO-K1 hM1, Fluo-8 calcium fluorescence, ACh EC20; 0% = ACh EC20, 100% = maximal ACh. activation, % at 3 µM. 360,000 compounds, 0.088% hits; in the data active = activation above about 19%, passing the limit was not always enough
CHRM1 agonist: human M1 muscarinic receptor agonism | AID 588814 | activation, % at 3 µM | 360,000 compounds, 0.33% hits | CHO-K1 hM1, Fluo-8 calcium fluorescence, agonist mode; 0% DMSO, 100% acetylcholine EC100 | P11229;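 active = activation above the run's mean compound activation plus 3 SD, cut at about 16% in these data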;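 note: peak over basal fluorescence ratio within a 140 s kinetic read after compound addition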
Numbers without * were called inactive.

SMILES | CHRM1 antagonist | CHO-K1 Ca PAM | M1 ag parental | CHO-K1 Ca antag | CHRM1 PAM | CHRM1 agonist
Cc1ccccc1Nc1nc(N)nc(COC(=O)c2ccc(O)cc2)n1 | -6 | 26 | 7 | -4 | 12 | 19*
O=C(NC(c1cccnc1)C(F)(F)F)c1cc(COc2ccc3c(c2)CCCC3)on1 (stereo not given) | 42* | -25 | 7 | 27* | -9 | 2
Cc1ccc(NC(=O)c2sc3ncn(CC(=O)N4CCN(c5ccccn5)CC4)c(=O)c3c2C)cc1Cl | 63* | -5 | 5 | -12 | -23 | 1
CCC(C)Sc1cccc(-c2nc3cc(C)ccn3c2NCc2ccccc2)c1 (stereo not given) | 43* | 11 | 0 | -6 | -20 | -8
COc1ccc(-n2c(SCC(N)=O)nc3nc4c(cc3c2=O)COC(C)(C)C4)cc1 | 4 | 4 | 1 | 1 | 4 | -4
OCCN(Cc1cccnc1)Cc1ccccn1 | 59* | 20 | 0 | -17 | -29 | -8
O=C(Nc1ccccc1Cl)c1cc(C2CCCN(S(=O)(=O)c3cccs3)C2)on1 (stereo not given) | -6 | 11 | 1 | -14 | -1 | -3
OC(COC(c1ccc(F)cc1)c1ccc(F)cc1)CN1CCCC(C(F)(F)F)C1 (stereo not given) | -12 | -11 | -1 | -10 | 4 | -2
O=C(CC(O)(CC(=O)OCc1ccccc1)C(=O)OCc1ccccc1)OCc1ccccc1 | 7 | 19 | 2 | -20 | -4 | -3
O=C(NC(=S)NCCC1=CCCCC1)c1cncc(Br)c1 | -4 | 13 | 16* | -8 | -2 | -8
CC(=O)Nc1ccc(C(=O)OCCCOC(=O)c2ccc(NC(C)=O)cc2)cc1 | -11 | 14 | 3 | 2 | 6 | -2
Nc1ccc(/C=C/C(=O)c2cccs2)cc1 | 11 | 0 | 22* | 10 | -3 | 14
O=C(CCC(=O)N1CCN(c2ccccn2)CC1)c1ccc(Cl)s1 | 2 | -14 | 1 | -4 | -2 | -7
COc1ccccc1C1CCN(Cc2cccc(C(=O)N3CCC(O)CC3)c2)CC1 | 25 | -5 | 0 | 2 | -8 | 3
Cc1ccccc1Nc1nc(N)nc(CSc2nc3ccccc3c(=O)n2CCCO)n1 | -15 | 19 | 4 | -26 | -2 | 1
CC(=O)N1CCc2cc(S(=O)(=O)NCCC(=O)NCCc3ccc(Cl)cc3)ccc21 | 7 | 1 | 16* | -2 | -5 | 0
CCCC(O)(CCN1CCOCC1)c1ccc(Cl)cc1 (stereo not given) | 45* | 19 | 1 | -5 | -23 | -6
COc1ccc(Cn2ccnc2)cc1Br | -5 | 14 | 2 | -11 | -1 | -3
CCC1Oc2ccc(C)cc2N(CC(=O)N2CCCC2)C1=O (stereo not given) | -6 | 15 | 0 | -6 | 3 | -1
COc1ccc(CNc2cccc3[nH]c(C(F)(F)F)nc23)cc1OC | 2 | 10 | 1 | -11 | 3 | -3
CCN(CC(=O)Nc1cc(S(=O)(=O)N2CCCCC2)ccc1C)Cc1ccccc1 | 1 | 1 | 1 | -11 | -1 | -4
O=C(Nc1nc2c(s1)CN(Cc1ccccc1)CC2)C1CCC1 | 46* | 6 | 0 | -12 | -10 | -8
CCC(=O)N1CCCC(C)(C(=O)Nc2ccc(C)c(C)c2)C1 (stereo not given) | -6 | -5 | 0 | 2 | 0 | -4
CC(=O)Nc1cccc(NC(=O)c2cc(-c3cccnc3)nc3ccc(Br)cc23)c1 | 42* | -16 | 6 | 6 | -22 | -5
CCCOc1ccc(C(=O)NNC(=S)NC(=O)c2cccs2)cc1 | 78* | -29 | 87* | 44* | -25 | 92*
SMILES | CHRM1 antagonist | CHO-K1 Ca PAM | M1 ag parental | CHO-K1 Ca antag | CHRM1 PAM | CHRM1 agonist
Cn1c(=O)c2cc(NC(=O)CCc3cccnc3)ccc2n1Cc1ccc(F)cc1 | -7 | 12 | 1 | -10 | 1 | -4
O=CNc1cc(-c2ccccc2)cn2c(-c3ccc(F)c(Cl)c3)cnc12 | -9 | 18 | 1 | -16 | 4 | -3
CN1CCN(C(=O)CSc2nc(-c3ccncc3)ccc2C#N)CC1 | 26* | -1 | 1 | 19 | -10 | -4
CC(C)[C@H](NS(=O)(=O)c1ccc2c(c1)OCCO2)C(=O)OCC(=O)Nc1cc(Cl)ccc1Cl | 31* | 13 | 7 | 6 | -16 | 1
COC(=O)CCC(=O)N1CCCC(CO)(Cc2ccccc2F)C1 (stereo not given) | -8 | -8 | 0 | 16 | 8 | -2
Cc1cc(S(=O)(=O)N2CCOCC2)ccc1OCC(=O)N1CCCC1 | -8 | 7 | 9 | 6 | 13 | 6
C#CCOCCOCCOCCNc1nc(N2CCN(C(=O)CCCCCCCCCCNC(=O)Cn3cc(CCCCCN)nn3)CC2)nc(N2CCN(C(=O)CCCCCCCCCCNC(=O)Cn3cc(CCCCCN)nn3)CC2)n1 | 39* | 8 | 3 | -7 | -35 | -7
CC1(C(=O)Nc2cnc3ccccc3c2)CCN1CCOc1ccccc1 (stereo not given) | -5 | 3 | 3 | -8 | -5 | -6
O=C(NC(=S)Nc1ccc2c(c1)OCCO2)c1cccc(Br)c1 | -4 | 33 | 6 | -7 | 1 | -6
CCOC(=O)N1CCC(NC(=O)C2CCN(C(=O)c3cc4oc(C)cc4n3Cc3c(F)cccc3Cl)CC2)CC1 | -7 | 20 | 1 | -17 | 11 | 32*
CC(=O)N1CCc2cc(S(=O)(=O)CCC(=O)N3CCN(c4cc(C)ccc4C)CC3)ccc21 | -8 | 7 | 1 | -5 | 11 | 0
Cc1cc(C)c(NC(=O)C2CCCN2CCC(C)C)c(C)c1 (stereo not given) | -2 | 14 | 1 | -6 | 3 | -3
CC1(C(=O)NS(=O)(=O)c2ccc(F)cc2F)CCN1C(=O)Cc1ccc(Cl)cc1Cl (stereo not given) | 0 | -9 | 0 | 27* | -1 | -3
Cc1ccc(C(C)C)c(OCCCCCN2CCOCC2)c1 | 69* | 20 | 1 | -17 | -36 | -12
Cc1ccc(-n2ncc3c(SCC(=O)Nc4cc(C)on4)ncnc32)c(C)c1 | 4 | 5 | 2 | -5 | 3 | -3
COC(=O)c1ccccc1OCCCN(C)C | -6 | -11 | 0 | 27* | 5 | -7
COc1ccccc1NC(=O)CSc1nc2ccccc2cc1Cc1ccccc1 | 1 | 42* | 1 | -11 | -1 | -6
CCOC(=O)C1CCN(c2ncnc3nc[nH]c23)CC1 | -16 | 9 | 0 | 14 | 10 | 0
CS(=O)(=O)c1ccc2nc(NC(=O)Nc3cccc(Cl)c3)sc2c1 | 33* | -9 | 16* | 12 | -14 | 6
CC1(C2CCCC2)NC(=O)NC1=O (stereo not given) | 0 | -20 | 0 | 22 | 4 | -1
COc1ccc(C(CNC(=O)CNC(=O)c2ccc(F)cc2)N2CCCC2)cc1 (stereo not given) | -6 | 6 | 0 | -6 | 4 | -5
